# Data as given in PubChem BioAssay AID777 (Sanford-Burnham Center for Chemical Genomics, 2007).
# Screen size: about 96,000 compounds; about 19,000 (20%) were called active. Only a sample is shown. A number with no mark means an inactive call.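 How the source made its calls: active means blocking of liver enzyme CYP2C9 beyond about 50% at 5 µM (limit read from the data); inactive means the rest.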
# Molecular target: Cytochrome P450 2C9 (Homo sapiens) (UniProt P11712)
# Experiment: blockers of cytochrome P450 2C9 activity – biochemical, luminescence, ADME assay, primary screen (AID 777)
# Conditions: CYP2C9 Supersomes, luciferin-H conversion, at 5 µM, hits give high values
# Chain of Cytochrome P450 2C9 (Homo sapiens) (P11712 whole entry, looked up): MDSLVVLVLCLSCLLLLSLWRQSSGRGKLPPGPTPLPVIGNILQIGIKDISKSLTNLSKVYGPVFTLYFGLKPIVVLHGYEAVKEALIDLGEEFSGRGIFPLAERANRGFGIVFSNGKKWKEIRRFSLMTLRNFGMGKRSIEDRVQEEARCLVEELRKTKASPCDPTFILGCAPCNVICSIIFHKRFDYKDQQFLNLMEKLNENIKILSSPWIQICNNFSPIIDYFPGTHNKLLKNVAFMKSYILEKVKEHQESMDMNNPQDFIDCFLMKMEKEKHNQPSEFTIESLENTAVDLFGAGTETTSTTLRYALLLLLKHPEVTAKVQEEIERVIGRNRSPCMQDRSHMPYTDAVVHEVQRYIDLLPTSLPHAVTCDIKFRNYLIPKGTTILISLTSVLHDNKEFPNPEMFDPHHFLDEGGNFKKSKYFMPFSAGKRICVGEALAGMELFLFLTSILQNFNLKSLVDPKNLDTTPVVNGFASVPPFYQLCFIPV
row,Structure (SMILES),inhibition
1,OC(C#CCN1CCOCC1)(c1ccccc1)C1CCCCC1 (stereo not drawn),30%
2,COc1ccc(-n2c(Cc3cccn3C)nnc2SCC(=O)Nc2cc(C)cc(C)c2)cc1,28.5%
3,O=C(O)c1ccc(COc2c(F)c(F)cc(F)c2F)o1,-9.4%
4,O=C(Cn1cc(/C=N/NC(=O)c2cccc(C(F)(F)F)c2)c2ccccc21)Nc1ccc(F)cc1,23.8%
5,Cn1cccc1C(=O)NC(=O)COC(=O)Cc1coc2ccc3ccccc3c12,-91.7%
6,CC(Cc1cccs1)NC(=O)NC1CCCCC1 (stereo not drawn),12.2%
7,CC(=O)N1CCN(CCN=CC2=C(O)CC(C)(C)CC2=O)CC1,4%
8,CCNc1nc(NCC)nc(N(C)n2cnnc2)n1,15.7%
9,Cc1cccc(N2C(=O)C3C(c4ccccc4)OC4(C(=O)c5ccccc5C4=O)C3C2=O)c1 (stereo not drawn),-8.4%
10,O=C(O)CCC(=O)N(Cc1cccs1)Cc1cccs1,31.5%
11,CCOc1ccc(N=C2SC(C(=O)O)CC(=O)N2C)cc1 (stereo not drawn),-4.3%
12,CCOC(=O)N1CCN(C(=O)c2cnc3n(c2=O)CCS3)CC1,-13.7%
13,O=C(Nc1ccccc1)Nc1ccccc1C(=O)NCc1ccco1,88.1% (active)
14,Cc1csc(=NC(=O)c2ccccc2)n1CCO,32.3%
15,COc1cccc(N2C(=O)CC(N3CCN(S(=O)(=O)c4ccccc4)CC3)C2=O)c1 (stereo not drawn),6.5%
16,CCc1nnc(NC(=O)CSc2nnc(-c3ccncc3)n2Cc2ccccc2)s1,26.1%
17,Cc1nc2c(C(=O)NCc3ccc4c(c3)OCO4)c[nH]n2c(=O)c1Cc1ccccc1F,93.4% (active)
18,CSc1ccccc1NC(=O)c1cc(C2CC2)on1,-144%
19,O=C(CN1CCN(c2nc(-c3ccccc3)cs2)CC1)NCc1ccc2c(c1)OCO2,91.4% (active)
20,Cc1ccc(C(=O)CSc2nc3ccccc3c(=O)n2N)o1,34.2%
21,O=c1c([N+](=O)[O-])cc(C(F)(F)F)cn1Cc1cccc(Cl)c1,23.9%
22,O=C(c1ccc(-n2cnnn2)cc1)N1CCN(C(c2ccccc2)c2ccccc2)CC1,83.4% (active)
23,COC(=O)c1sccc1NC(=O)c1cc(OC)c(OC)c(OC)c1,7.6%
24,Cc1ccc(NC2(C#N)C(=O)Nc3ccccc32)cc1 (stereo not drawn),-24.6%
25,COc1ccc(C(=O)NCc2cn3ccccc3n2)cc1,2.4%
26,Cc1cc(C)cc(N(CC(=O)NCC2CCCO2)S(=O)(=O)c2c(C)noc2C)c1 (stereo not drawn),64.1% (active)
27,COc1cc(OC)cc(C(=O)NC2CCN(C(=O)N3c4ccccc4Sc4ccccc43)CC2)c1,41.4%
28,Cc1cc(Br)ccc1NC(=O)C1CCCO1 (stereo not drawn),-2.8%
